Rows were chosen to be rich in hits. Some 11% of all compounds tested hit in one or more screens of this group.
HCV inh = qHTS Assay for Inhibitors of Hepatitis C Virus (HCV); Huh7.5.1 HCVcc-Cre infection, luciferase reporter, 44 h; actives 3.4% (n = 340,000); Potency, µM (highest dose often 41.8 µM), for the others: at the highest dose activity change, negative = inhibition, hits mostly inhibitors; note: % is set by controls: 0 for no effect and ±100 for the full control effect
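Compounds are dispensed onto cells plated 4 h earlier at 1,000 per well, with HCVcc-Cre virus (about 0.5 moi) added next. Following 44 h of culture, luminescent signal is measured for 15 sec after 15 min with substrate at room temperature.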
NS1 inh = qHTS Assay for Inhibitors of Influenza NS1 Protein Function; actives 0.4% (n = 270,000); Potency, µM (highest dose often 46.1 µM), for the others: at the top dose activity, positive = more growth; AID 2326, 2010; calls by dose curve; note: actives are rising curves; nearly all actives have a fitted effect of over 50% in size
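S. cerevisiae expressing influenza A NS1, grown in glucose, washed, then diluted 1:100 into pH 6.0 -URA galactose medium with 23 nl compound. Growth recovery read as OD600; NS1-free strain serves as control.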
Pf growth 48h = Primary qHTS for delayed death inhibitors of the malarial parasite plastid, 48 hour incubation. Potency, µM (doses to about 28.7 µM), for the others: top-dose activity change, negative = inhibition, usual class: inhibitors. P. falciparum luciferase growth in erythrocytes, 48 h. actives 5.9% (n = 310,000); note: % is set by controls: 0 for no effect and ±100 for the full control effect
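Here the parasites carry a stable luciferase gene and grow inside erythrocytes in Albumax-based RPMI medium with compound for one erythrocytic cycle. Activity is scored as loss of luminescent signal.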
VACV Venus inh = qHTS for Stage-Specific Inhibitors of Vaccinia Orthopoxvirus: Venus Reporter Primary qHTS; Potency, µM (top dose mostly 36.5 µM), without a hit: top-dose activity change, negative = inhibition, most hits filed as inhibitors; Vaccinia virus Venus reporter expression, fluorescence; actives 0.46% (n = 330,000); calls by dose curve; tested in A549 cells; note: % is set by controls: 0 for no effect and ±100 for the full control effect; nearly all actives have a fitted effect of over 30% in size
Vaccinia mCherry = qHTS for Stage-Specific Inhibitors of Vaccinia Orthopoxvirus: mCherry Reporter Primary qHTS. Vaccinia virus mCherry reporter infection, fluorescence. actives 0.63% (n = 310,000). Potency, µM (series often up to 36.5 µM), inactives show at the highest dose activity change, negative = inhibition, most hits filed as inhibitors; calls by dose curve; tested in A549 cells; note: % is set by controls: 0 for no effect and ±100 for the full control effect; nearly all actives have a fitted effect of over 35% in size
Pf growth 96h = Primary qHTS for delayed death inhibitors of the malarial parasite plastid, 96 hour incubation. actives 6.9% (n = 320,000). P. falciparum luciferase reporter growth, 96 h. Potency, µM (titrated, usually from 28.7 µM), without a hit: at the highest dose activity change, negative = inhibition, actives largely listed as inhibitors; note: % is set by controls: 0 for no effect and ±100 for the full control effect
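Plates of compound plus infected erythrocytes (2% hematocrit, 0.05% parasitemia final) incubate 96 hours, 37 C, 5% CO2. Detection reagent added; reduced luminescence from the parasites' luciferase reporter flags inhibition.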
* hit, by the source's call; i = inactive; ? = inconclusive; nt = not tested or not shown; [ ] = remark or other dose. Unless noted, calls come from the whole dose curve; as a rule, active = well fitted inhibition curve with a large enough effect; inconclusive = small, poorly fitted or top-dose-only effect, or another doubt; inactive = no such curve, though single readings can be large or run the other way. Potency is the fitted concentration of half-maximal effect.

SMILES	HCV inh	NS1 inh	Pf growth 48h	VACV Venus inh	Vaccinia mCherry	Pf growth 96h
CCc1ccccc1NC(=O)COC(=O)c1c(C)nsc1NC	4.5µM*	nt	-18%	nt	nt	20%
C(=N\N1CCN(Cc2ccccc2)CC1)/c1ccccc1	13%	4%	28%	-3%	?	15%
Cc1ccc(-n2c(O)c(C=Nc3ccc(S(=O)(=O)N(C)C)cc3)c(=O)[nH]c2=O)cc1	-5%	7%	nt	-7%	-16%	2.1µM*
Cc1ccc(C(C(=O)NC2CCCC2)N(Cc2cccnc2)C(=O)c2snc(C(N)=O)c2N)o1 (stereo not given)	2%	-9%	-39%	nt	nt	?
Oc1[nH]c2ccccc2c1N=NC(=S)N1CCOCC1	8.9µM*	-62%	0.59µM*	nt	nt	0.59µM*
O=C(Cc1csc(Nc2nc(=S)[nH]c3ccccc23)n1)NCc1cccc(Cl)c1	?	10%	4%	nt	nt	?
Oc1ccccc1-n1c(-c2ccccc2)ccc1-c1ccccc1	?	-96%	9.3µM*	?	?	5.9µM*
COc1ccc(O[C@H]2C=C[C@@H](c3ccccc3)O[C@@H]2CO/N=C(\C)CCN2CCc3nc(-c4ccccc4)c(-c4ccccc4)cc3C2)cc1	-2%[8.37 µM]	?	10µM*	nt	nt	?
NC(=O)C1CCN(C2=C(Cl)C(=O)c3ccccc3C2=O)CC1	2.5µM*	14%	?	nt	nt	?
Cc1cc(C[n+]2cc(Br)ccc2N)c2ncccc2c1	?	-13%	9.3µM*	6%	-8%	13µM*
CCC1(c2ccc(F)cc2)NC(=O)N(CC(=O)Nc2ccc(N3CCCCC3)cc2)C1=O (stereo not given)	?	nt	-12%	-18%	-6%	0%
OC(CN1CCN(C(c2ccccc2)c2ccccc2)CC1)c1ccccc1 (stereo not given)	?	-2%	9.3µM*	nt	nt	?
COc1ccc(F)cc1C(=O)C1CCCN(Cc2cn(C)c3ccccc23)C1 (stereo not given)	?	-3%	?	-24%	-22%	34%
COc1ccc(-c2nc(Cn3c(SCc4ccccc4F)nc4ccncc43)c(C)o2)cc1	?	9%	nt	?	i	4.7µM*
COc1ccccc1N1CCN(Cc2nc(N)nc(Nc3ccc(C)c(Cl)c3)n2)CC1	11µM*	-53%	?	?	?	?
O=c1ccccn1Cc1ccccc1F	6%	-12%	16%	-23%	-3%[1.46 µM]	5%
CCC1(CC)Cc2ccccc2C(=O)N1	-5%	-7%	5%	1%[7.34 µM]	i[7.34 µM]	22%
CC1CCCCC1NS(=O)(=O)c1ccc(S(=O)(=O)N2CCN(CCC#N)CC2)cc1 (stereo not given)	10%	-27%	13µM*	-9%	-8%	-24%
CC(OC(=O)Cc1c[nH]c2ccccc12)C(=O)NC1(C#N)CCCCC1 (stereo not given)	20%	-17%	11%	nt	nt	-25%
COC(=O)/C=C1\S/C(=N/N=C/c2ccccc2)NC1=O	30%	-7%	-23%	-7%	i	-12%
CC(=O)Nc1ccc(S(=O)(=O)/N=C2\C(=O)c3ccccc3C([O-])=C2n2cc[n+](-c3ccccn3)c2)cc1	-5%	0%	1.5µM*	nt	nt	4.7µM*
CS(=O)(=O)N(CC(=O)Nc1ccccc1C(=O)N1CCOCC1)c1ccc(F)c(Cl)c1	26%	20%	8%	-14%	-18%	30%
Cn1cc(CNC(=O)C2CCC(=O)N(Cc3ccccc3F)C2)cn1 (stereo not given)	nt	6%	2%	-11%	i	?
COc1cccc(NC(=O)Nc2nc(-c3ccc(OC)c(OC)c3)cs2)c1	2.8µM*	-17%	?	14µM*	?	12µM*
CCc1ccc2c(c1)C1(C(=O)N2)N2CCCC2C(C(=O)c2ccc3ccccc3c2)C12C(=O)Nc1ccccc12 (stereo not given)	?	-1%	?	13µM*	28µM*	2.3µM*
SMILES	HCV inh	NS1 inh	Pf growth 48h	VACV Venus inh	Vaccinia mCherry	Pf growth 96h
CCCCNc1c2c(nc3c(-c4ccccc4)c(C)nn13)CCC2	-20%	-8%	nt	nt	nt	9.3µM*
COc1cccc(C2CC(C(F)(F)F)n3nc(C(=O)NCc4cccnc4)cc3N2)c1 (stereo not given)	-11%	-18%	-27%	-7%	i	18%
CCOc1ccc(CNC(=O)c2ccc(CSc3nc4ccncc4n3Cc3ccc(F)cc3)cc2)cc1	nt	nt	nt	-28%	-29%	nt
c1ccc2c(Nc3ccc(N4CCOCC4)cc3)nc(N3CCOCC3)nc2c1	?	15%	?	?	?	-24%
COc1ccc([C@H]2[C@H](C(=O)OC(C)(C)C)N3N=Cc4ccccc4C3C23C(=O)c2ccccc2C3=O)cc1OC (stereo not given in full)	?	7%	10µM*	2%	-4%	9.3µM*
COc1ccc(/C=C/C(=O)CC(O)(c2ccccc2)C(F)(F)F)cc1 (stereo not given)	-12%	-39%	13µM*	-29%	-26%	?
O=C(CSc1n[nH]c(-c2ccccc2)n1)Nc1ncccn1	1%	-4%	21%	-1%	-20%	-38%[1.15 µM]
CCNC(=O)c1c(NC(=O)c2nc(SCC)ncc2Cl)sc2c1CCCC2	nt	nt	nt	-25%	?	nt
Cc1cc(N2CCOCC2)ccc1/C=C\[N+](=O)[O-]	?	-77%	14%	10µM*	?	-24%
CC(=O)C1CCC2C3CC=C4CC(SC(=N)N)CCC4(C)C3CCC12C (stereo not given)	?	nt	nt	16µM*	?	nt
COc1cccc(C2CC(c3ccccc3)n3ncnc3N2)c1 (stereo not given)	12%	-1%	nt	-2%	-9%	?
CCOC(=O)[C@H]1[C@H]2COc3ccc(C)cc3[C@@H]2N2C(=O)CN(Cc3ccco3)C(=O)[C@@]12C	-18%	nt	?	-5%	-12%	1%
CC(C)Cc1nc(Nc2ccccc2C#N)c2nnn(Cc3ccccc3)c2n1	16µM*	5%	?	-3%	i	?
O=C(CSc1ccsc1[N+](=O)[O-])NCc1ccco1	10%	nt	12µM*	-10%	-3%	?
CN1CCCN(C(c2ccccc2)c2ccc(Cl)cc2)CC1 (stereo not given)	1.3µM*	-4%	13µM*	?	?	6.7µM*
FC(F)(F)c1cccc(CN2CCC(c3cc(-c4cccs4)n[nH]3)CC2)c1	?	nt	-21%	?	?	-19%
COC(=O)CC1C(C)(C)C(O)C2CC3=C4CC(O)OC(c5ccoc5)[C@]4(C)CCC3[C@@]1(C)C2=O (stereo not given in full)	nt	nt	nt	?	-13%	nt
COc1ccc(OC)c(NC(=O)c2cccnc2Sc2cc(C)ccc2C)c1	?	-11%	10µM*	-24%	-5%	?
CC1(Oc2ccccc2)CCN(Cc2ccc(-c3ccccn3)cc2)C1 (stereo not given)	nt	nt	nt	1%	12%	nt
